# Compound activity (PubChem BioAssay)
# AMA1-RON2 inh – qHTS for Inhibitors of AMA1-RON; Towards Development of Antimalarial Drug Lead: Primary Screen. 360,000 tested, 0.2% active. AlphaScreen AMA1-biotinylated RON2 peptide binding. AID 720542, 2013. Plasmodium falciparum AMA1 (3D7) - RON2 peptide interaction. Potency, µM (titrated, usually from 58.2 µM), most hits filed as inhibitors; note: nearly all actives have a fitted effect of over 45% in size
#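 AMA1 (3D7) with his tag at 25 nM final met compounds first, then biotinylated RON2 peptide at 25 nM; detection used donor plus acceptor beads, 10 µg/mL apiece, read by AlphaScreen after 30 min at room temperature.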
# Pf growth 48h – Primary qHTS for delayed death inhibitors of the malarial parasite plastid, 48 hour incubation | P. falciparum luciferase growth in erythrocytes, 48 h | Potency, µM (series often up to 28.7 µM), usual class: inhibitors | 310,000 tested, 5.9% active | AID 504832, 2011
#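 Cell-based growth assay: transgenic P. falciparum expressing firefly luciferase, cultured in red cells within RPMI 1640 containing 0.5% w/v Albumax, 24 mM bicarbonate and gentamycin. A drop in luciferase activity indicates inhibition.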
# Pf growth 96h – Primary qHTS for delayed death inhibitors of the malarial parasite plastid, 96 hour incubation; 320,000 tested, 6.9% active; P. falciparum luciferase reporter growth, 96 h; AID 504834, 2011; Potency, µM (top dose mostly 28.7 µM), hits mostly inhibitors
#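 Readout is luminescence from an integrated firefly luciferase in P. falciparum. Red cells, 2% hematocrit and 0.05% parasitemia final, were cultured with compound through two parasite generations (96 hours) at 37 C, 5% CO2.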
# AmpC detergent – qHTS Inhibitors of AmpC Beta-Lactamase (assay with detergent). P00811. AmpC hydrolysis of nitrocefin, absorbance 480 nm, 0.01% Triton. Potency, µM (series often up to 114 µM), actives largely listed as inhibitors. 370,000 tested, 0.041% active. AID 485294, 2010; note: nearly all actives have a fitted effect of over 25% in size
# Target sequence (P00811 whole entry, looked up): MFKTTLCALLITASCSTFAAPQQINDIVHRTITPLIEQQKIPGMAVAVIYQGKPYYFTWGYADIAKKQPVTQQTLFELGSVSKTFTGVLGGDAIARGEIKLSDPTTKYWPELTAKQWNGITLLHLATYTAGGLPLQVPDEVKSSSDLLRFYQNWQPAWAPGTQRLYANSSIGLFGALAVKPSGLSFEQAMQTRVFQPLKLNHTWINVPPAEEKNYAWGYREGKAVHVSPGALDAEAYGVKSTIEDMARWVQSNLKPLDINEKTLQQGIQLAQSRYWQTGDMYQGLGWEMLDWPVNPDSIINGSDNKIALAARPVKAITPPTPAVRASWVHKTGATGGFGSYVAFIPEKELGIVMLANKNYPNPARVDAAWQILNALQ
#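 AmpC (5.3 nM in the dispensed reagent) in 20 mM phosphate pH 7.0 with 0.01% (detergent screen) or 0.0001% Triton X-100 was preincubated with compounds for 15 min at room temperature. Nitrocefin was then added from an 800 uM solution, and hydrolysis was followed at 480 nm.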
# HCV inh – qHTS Assay for Inhibitors of Hepatitis C Virus (HCV) | Huh7.5.1 HCVcc-Cre infection, luciferase reporter, 44 h | Potency, µM (top dose mostly 41.8 µM), most hits filed as inhibitors | 340,000 tested, 3.4% active
#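 Luciferase read-out (15 sec integration) after a 15 min room-temperature substrate step quantifies HCVcc-Cre infection. Cells, 1,000 per well, had compound added 4 h post-plating, then virus at ~0.5 moi, and were cultured 44 h.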
# AmpC no deterg – qHTS Inhibitors of AmpC Beta-Lactamase (assay without detergent); AID 485341, 2010; 330,000 tested, 0.52% active; Potency, µM (series often up to 57.1 µM), most hits filed as inhibitors; AmpC nitrocefin hydrolysis, absorbance 480 nm, 0.0001% Triton; note: nearly all actives have a fitted effect of over 20% in size
#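 20 mM phosphate pH 7.0 + 0.01% (detergent screen) or 0.0001% Triton X-100; 5.3 nM AmpC reagent; cpd preinc 15 min RT; nitrocefin (800 uM stock) to start; A480 q20 s × 4 min; Activity was normalised to no-enzyme and no-compound control wells.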
# Numbers stand for hits; n = inactive; u = inconclusive; x = no result shown. Only some compounds are listed: those with a hit (about 11% of all), similar ones and a draw of the others. Calls come from the whole dose curve; as a rule, active = well fitted curve in the direction sought with a large enough effect; inconclusive = small, poorly fitted or top-dose-only effect, or another doubt; inactive = no such curve, though single readings can be large; an effect the other way counts as inactive or inconclusive.
SMILES,AMA1-RON2 inh,Pf growth 48h,Pf growth 96h,AmpC detergent,HCV inh,AmpC no deterg
CCCc1nc(SCc2cccnc2)c2c(=O)n(C)c(=O)n(C)c2n1,n,13µM,u,n,10µM,40µM
O=C(COc1ccccc1[N+](=O)[O-])Nc1ccc(NC(=O)c2cc3ccccc3o2)cc1,n,u,n,n,11µM,n
CNS(=O)(=O)c1cc(-c2nn3c(C)nnc3c3ccccc23)ccc1C,x,x,x,n,x,x
Cc1nc(-n2nc(C)c(Cc3ccccc3Cl)c2C)sc1C(=O)N1CCC(C)CC1,x,x,x,n,x,x
COc1ccccc1C(=O)N1CCN(Cc2cc(=O)oc3cc(C)ccc23)CC1,x,x,x,n,x,x
O=C(CSc1cccc[n+]1[O-])N1CCCCCC1,n,n,n,n,n,n
CCc1ccc(CN(Cc2cn[nH]c2-c2ccc(OC)cc2)C(=O)Nc2ccc(C)c(F)c2)cc1,x,x,x,n,x,x
COc1ccccc1CNC(=O)CCCN1C(=O)COc2ccc(C)cc21,n,n,9.28µM,n,n,n
CSCC[C@H](NC(=O)COc1ccc(Cl)cc1Cl)c1nc2ccccc2[nH]1,n,n,u,n,u,n
Cc1cc(C(=O)COC(=O)c2ccc(N)c([N+](=O)[O-])c2)c(C)n1-c1ccc2c(c1)OCO2,n,13µM,4.7µM,u,2µM,n
C#CCOCCOCCOCCNc1nc(N2CCN(C(=O)CCCCCCCCCCNC(=O)[C@H](CCCCN)n3cc(CCCC(=O)O)nn3)CC2)nc(N2CCN(C(=O)CCCCCCCCCCNC(=O)[C@@H]([C@H](C)O)n3cc(C)nn3)CC2)n1,n,5.22µM,5.86µM,n,n,n
COc1ccc(N(C)C(=O)NCc2noc3ccc(C)cc23)c(OC)c1,x,x,x,n,x,x
Cc1cc(=O)oc2c3c(cc(OCC(=O)NCc4ccco4)c12)OC(C)(C)CC3,n,u,8.3µM,u,u,n
COC(=O)CN1C(C(=O)c2ccccc2)=C(OC(=O)c2ccccc2)c2ccccc2S1(=O)=O,x,x,x,n,x,x
Cn1cc(-c2cc3n(n2)CCC(=O)N3CCCC(=O)NCc2ccccc2Cl)c2ccccc21,x,x,x,n,x,x
Cc1cc(C)c(C#N)c(SCS(=O)Cc2ccccc2)n1 (centres undefined),n,n,n,u,u,n
CC(C)CC(c1nnnn1CCc1ccccc1)N1CCN(C(=O)c2ccco2)CC1 (centres undefined),n,u,u,u,n,n
Cn1c(=O)c2c(nc(SCCOc3ccc4ccc(=O)oc4c3)n2C)n(C)c1=O,x,n,13µM,u,n,n
CC12CCC(c3nnc(SCc4ccc(Cl)cc4)nc31)C2(C)C (centres undefined),n,n,4.15µM,n,n,n
CCNc1nc(NCc2ccc(F)cc2)c2cnn(C)c2n1,x,x,x,n,x,x
Clc1cccc(CNc2nnnn2-c2ccccc2)c1,n,u,14.7µM,n,u,n
CCOc1ccc(NC(=O)CCN2CCN(S(=O)(=O)c3cc(Cl)ccc3OC)CC2)cc1,n,u,2.6µM,n,u,n
CNC(=S)N/N=C/c1c2ccccc2c(Cl)c2ccccc12,n,2.6µM,10µM,n,u,n
CC(=O)Oc1c(C)cc(O)c2ccccc12,x,u,u,u,10µM,n
COc1ccc(OC)c(NC(=O)c2nc(SCc3ccccc3F)ncc2Cl)c1,x,x,x,n,x,x
SMILES,AMA1-RON2 inh,Pf growth 48h,Pf growth 96h,AmpC detergent,HCV inh,AmpC no deterg
CCCCOc1ccc(C(=O)Nc2onc3c2CCCC3)cc1,x,x,x,n,x,x
Cc1c2cnn(CC(=O)NCc3ccc(F)cc3)c(=O)c2c(C)n1Cc1ccccc1Cl,x,x,x,n,x,x
O=C1CN(c2nc(-c3cccs3)nc3sc4c(c23)CCCC4)CCN1,n,n,u,n,5.62µM,n
COc1ccc(Nc2nc3cc(Cl)c(Cl)cc3n3cnnc23)cc1Cl,x,x,x,n,x,x
CCCc1ccc(OCc2ccc(C(=O)Nc3ccccc3C(=O)OC)o2)cc1,x,x,x,n,x,x
CC(=O)c1ccc(S(=O)(=O)Nc2cccc(-c3ccc(N4CCCCCC4)nn3)c2)cc1,x,x,x,n,x,x
O=C(N/N=C\c1ccc(CNS(=O)(=O)c2ccc(Cl)cc2)o1)C(=O)Nc1ccc(Oc2ccccc2)cc1,n,n,n,n,12.6µM,n
COc1ccc(OCC(O)Cn2c(=N)n(CCN3CCCCC3)c3ccccc32)cc1 (centres undefined),n,4.65µM,u,u,u,n
CCOC(=O)C1CCN(Cc2ccc(OC)c(OCc3ccccc3)c2)CC1,n,n,11.7µM,u,u,n
COC(=O)C1C(O)C(C)C(O)C(C)(O)/C=C\C=C(/C)C(=O)Nc2c(C)c(OC(C)=O)c3c(c2O)C(=O)C(C)=C2OCOC(=C23)/C(C)=C/C(C)(O)C(O)C(C)C1O (centres undefined),n,2.94µM,u,n,n,n
Cc1ccc(NC(=O)Cn2c(=O)n(Cc3ccc(F)cc3)c(=O)c3cccnc32)cc1C,x,x,x,n,x,x
O=C(CNC(=O)Cc1ccccc1)NCc1cccc(C(F)(F)F)c1,n,n,n,n,n,n
O=C1c2ccccc2-c2cc(Br)ccc2NC1O (centres undefined),n,x,x,x,x,x
O=C(CN1C(=O)/C(=C\c2cccc(Cl)c2)Oc2ccccc21)N1CCN(c2ccccn2)CC1,x,n,9.3µM,n,x,n
CC(CCn1cccn1)NC(=O)c1cc(COc2ccc(F)cc2Cl)on1 (centres undefined),n,n,10µM,n,n,n
Cc1ccc(Nc2cc(C)nc3ncnn23)cc1,n,3.7µM,u,n,n,n
Cc1cccc(Cn2cnc3c(cnn3-c3ccc(Cl)cc3)c2=O)c1,x,x,x,n,x,x
CCOC(=O)Cc1ncccc1C(=O)Nc1ccc(Oc2ccccc2)cc1,n,8.28µM,11.7µM,n,n,n
CCN(C(=O)CN1C(=O)S/C(=C\c2ccc(Cl)cc2)C1=O)C1CCS(=O)(=O)C1 (centres undefined),n,n,n,n,n,n
CCc1ccccc1NC(=S)NC1CC2CCC(C1)N2Cc1ccc(F)cc1 (centres undefined),n,7.4µM,n,n,n,n
CC(=O)c1ccc(OCc2cc(C(=O)N3CCCCC3c3cccnc3)no2)cc1 (centres undefined),n,u,n,n,u,n
COc1ccc(CN2C3CCCC2CC(NC(=O)Nc2cccc(C)c2)C3)cc1 (centres undefined),n,7.4µM,n,n,u,n
CCCN1C(=O)/C(=C/c2ccc(C)o2)SC1=Nc1ccc(OC)cc1,u,u,u,n,n,n
O=[N+]([O-])c1cc(S(=O)(=O)NCCCN2CCOCC2)ccc1Cl,n,n,n,n,10µM,n
Cc1ccc(N2C(=O)CS(=O)(=O)C23C(=O)N(Cc2ccccc2C)c2ccccc23)cc1Cl (centres undefined),x,x,x,n,x,x
Cc1c(Cc2ccc3c(c2)OCO3)sc(NC(=O)C(C)(C)C)c1C#N,n,u,u,u,11µM,n
O=C(Nc1ccc(N2CCOCC2)cc1)C1CCN(S(=O)(=O)c2ccc3c(c2)OCCO3)CC1,n,8.28µM,u,n,n,n
